Laboratory results from PubChem BioAssay AID1159580 (chemical genetic matrix, 2015).
The campaign covered roughly 5,500 compounds. About 2,000 (36%) were called active. About 18% were inconclusive and are not listed. No stated cut-off is given here; in the data, active means normalized growth mostly below about 0.91 (no sharp cut-off); inconclusive means no clear call, values can overlap the other calls; inactive means mostly above about 0.92. The list shows a part of the results.

Test: chemical genetic growth profiling, strain panel (AID 1159580);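 further: tested at 20 µM; growth read once vehicle control cultures reached saturation at 30 °C; 1 = growth at the plate median or of vehicle wells; lower values mean less growth of the strain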
Conditions: S. cerevisiae deletion strains, growth OD

Measured: normalized growth

Cc1nn(Cc2n[nH]c(=S)o2)c(C)c1Br
inactive: locus YAL013W, strain DEP1, active compounds read low 0.998 | locus YBR229C, strain ROT2, active compounds read low 0.993 | locus YDL101C, strain DUN1, active compounds read low 1 | locus YDR150W, strain NUM1, active compounds read low 0.933 | locus YEL061C, strain CIN8, active compounds read low 1.02 | locus YGR078C, strain PAC10, active compounds read low 0.981 | locus YHR030C, strain SLT2, active compounds read low 1.02 | locus YHR087W, strain rtc3, active compounds read low 0.983 | locus YJL187C, strain SWE1, active compounds read low 0.968 | locus YJR043C, strain POL32, active compounds read low 0.983 | locus YJR075W, strain HOC1, active compounds read low 0.979 | locus YKL190W, strain CNB1, active compounds read low 1.02 | locus YLR039C, strain RIC1, active compounds read low 1.02 | locus YLR058C, strain SHM2 (second series), active compounds read low 0.996 | locus YLR085C, strain ARP6, active compounds read low 1.09 | locus YLR262C, strain YPT6, active compounds read low 1.04 | locus YML094W, strain GIM5, active compounds read low 1.02 | locus YMR219W, strain ESC1, active compounds read low 0.996 | locus YMR263W, strain SAP30, active compounds read low 0.93 | locus YNL128W, strain TEP1, active compounds read low 1.01 | locus YNL153C, strain GIM3, active compounds read low 1.01 | locus YNL298W, strain CLA4 (second series), active compounds read low 1.05 | locus YNL322C, strain KRE1, active compounds read low 0.999 | locus YNR030W, strain Alg12, active compounds read low 1.01 | locus YPL055C, strain LGE1, active compounds read low 0.955 | locus YPL241C, strain CIN2, active compounds read low 1.02 | locus YPR135W, strain CTF4, active compounds read low 1.04
